This is a sample that favours compounds with a hit; in the whole collection about 7.5% have one here.
ELG1 genotoxic: genotoxicity induction in ELG1-luciferase HEK293T cells | Potency, µM (doses to about 46 µM), for inactives: at the highest dose activity change, positive = activation, usual class: activators | AID 504466 | HEK293T ELG1-luciferase reporter, luminescence, 16 h | 330,000 compounds, 1.3% hits; note: % of control where 0% means no effect; nearly all actives have a fitted effect of over 60% in size
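Luminescence read-out: rising ELG1-luciferase signal, reflecting elevated ELG1 protein under genetic stress, flags genotoxic compounds. Cells were treated for 16 hr at 37 °C before ONE-Glo detection.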
Rab9 promoter act: Rab9 promoter activation. Huh7 Rab9 promoter-luciferase reporter, luminescence, 24 h. Potency, µM (doses to about 9.22 µM), without a hit: top-dose activation, negative = inhibition, hits mostly activators. 320,000 compounds, 2.8% hits. AID 485297; note: % of control where 0% means no effect; nearly all actives have a fitted effect of over 60% in size
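Cells were plated at 1500 per well in reduced-serum medium with 10% FBS and left 2 h. Compound in DMSO was then added for 24 h at 37 °C. Reporter signal was read by luminescence after 10 min with luciferase detection reagent.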
Luc counter: counter-screen: inhibitors of Kinase-Glo firefly luciferase; Q27757; Kinase-Glo luciferase, ATP luminescence, 8 min; Potency, µM (doses to about 38.3 µM), without a hit: top-dose activity change, negative = inhibition, actives largely listed as inhibitors; 200,000 compounds, 0.28% hits; AID 1379; note: % is set by controls: 0 for no effect and ±100 for the full control effect; nearly all actives have a fitted effect of over 60% in size
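Light output from Kinase-Glo luciferase with luciferin and 10 uM ATP in 50 mM imidazole pH 7.2, KCl, MgCl2, Tween 20, BSA; compound pin-delivered, 8-min ambient incubation, then luminescence read.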
NPC1 promoter act: NPC1 promoter activation; Huh7 NPC1 promoter luciferase reporter, 24 h; Potency, µM (series often up to 9.22 µM), for the others: at the highest dose activation, usual class: activators; 320,000 compounds, 2.4% hits; note: % of control where 0% means no effect; nearly all actives have a fitted effect of over 60% in size
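Compounds in DMSO were transferred onto Huh7 NPC1-luciferase reporter cells pre-incubated 2 h; after 24 h at 37 °C, Amplite reagent was dispensed and luminescence recorded 10 min later.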
FLuc modulator: counter-screen for miR-21 project: firefly luciferase inhibitors or activators. P08659. purified FLuc, Km substrates, luminescence inhibition. Potency, µM (titrated, usually from 57.5 µM), for the others: at the top dose activity change, negative = inhibition, actives largely listed as inhibitors. 360,000 compounds, 6.9% hits;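 note: plate controls were vehicle for no effect and reference inhibitor for full effect; nearly all actives have a fitted effect of over 55% in size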
Target sequence (P08659 whole entry, looked up): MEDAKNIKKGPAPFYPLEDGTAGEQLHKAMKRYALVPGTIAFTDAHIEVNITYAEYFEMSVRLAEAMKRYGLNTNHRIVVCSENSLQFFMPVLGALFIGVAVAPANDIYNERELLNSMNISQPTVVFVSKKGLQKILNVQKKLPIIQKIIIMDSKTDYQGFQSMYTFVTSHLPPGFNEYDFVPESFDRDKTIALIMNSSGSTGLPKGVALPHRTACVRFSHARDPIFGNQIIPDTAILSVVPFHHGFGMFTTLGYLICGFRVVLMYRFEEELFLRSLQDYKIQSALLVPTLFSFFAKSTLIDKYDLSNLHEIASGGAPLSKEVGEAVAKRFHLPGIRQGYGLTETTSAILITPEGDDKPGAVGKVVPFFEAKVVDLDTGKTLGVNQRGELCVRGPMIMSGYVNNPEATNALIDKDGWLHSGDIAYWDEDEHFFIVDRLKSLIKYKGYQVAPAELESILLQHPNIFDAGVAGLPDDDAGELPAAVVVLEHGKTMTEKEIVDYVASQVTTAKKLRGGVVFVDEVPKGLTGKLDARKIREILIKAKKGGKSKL
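Purified P. pyralis luciferase, 10 nM final, with Km-level 10 uM D-luciferin and 10 uM ATP in 50 mM Tris acetate pH 7.5, 10 mM Mg acetate, 0.01% Tween-20, 0.05% BSA; 6-point qHTS titration about 60 µM downward; luminescence read.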
SMN2 splice up: increases expression of the SMN2 splice variant. HEK293 SMN2-luciferase splicing reporter, luminescence, 30-36 h. Potency, µM (doses to about 46.1 µM), without a hit: at the top dose activity change, positive = activation, hits mostly activators. 210,000 compounds, 2.8% hits. AID 1458; note: % of control where 0% means no effect; nearly all actives have a fitted effect of over 55% in size
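qHTS luciferase splicing reporter: luminescence rises when SMN2 exon 7 is included in transfected HEK293 cells. Compound exposure lasted 30-36 h at 37C, with 4.5 mM final sodium butyrate as control, followed by a ONE-Glo read.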
An asterisk follows results filed as active; ? = inconclusive; nt = not tested or not shown; [ ] = remark or other dose. Calls come from the whole dose curve; as a rule, active = well fitted curve in the direction sought with a large enough effect; inconclusive = small, poorly fitted or top-dose-only effect, or another doubt; inactive = no such curve, though single readings can be large; an effect the other way counts as inactive or inconclusive. Potency is the fitted concentration of half-maximal effect.

SMILES | ELG1 genotoxic | Rab9 promoter act | Luc counter | NPC1 promoter act | FLuc modulator | SMN2 splice up
Cc1nn(-c2ccccc2)c(Cl)c1/C=N/NC(=O)CNC(=O)c1ccccc1Cl | -3% | 7% | 0% | 6% | 19µM* | 4%
CC1(C)CC(=O)c2cc(OCC(=O)N3CCN(c4ccccc4F)CC3)ccc2O1 | -11% | -4% | 3% | 2% | 0% | -17%
CCOc1ccccc1CNC(=O)C1CCCN(c2nnc(C)c3c(C)n(-c4ccccc4)nc23)C1 (centres undefined) | 6% | -2% | nt | 0% | 1% | nt
O=C(c1cc(-c2cccs2)on1)N1CCCc2ccccc21 | ? | 22% | -1% | 14% | 17µM* | 22%
CCC(=O)N1CCc2cc(S(=O)(=O)NCCC(=O)NCc3ccccc3OC)ccc21 | -2% | -5% | nt | -5% | 1% | nt
Cc1ccc(C)c(N(CC(=O)N2CCCC2)S(C)(=O)=O)c1 | 1% | 1% | nt | -5% | 1% | nt
Cc1ccc(-c2cc(C(=O)Nc3ccccc3C)c3ccccc3n2)o1 | 1% | -3% | -2% | -6% | 8.5µM* | 1%
Cn1c(NC(=S)Nc2ccccc2)nc2ccccc21 | ? | ? | -5% | ? | 6.7µM* | 8.9µM*
O=C(CSc1nnc(NC(=O)Nc2ccccc2)s1)Nc1cccc(F)c1 | nt | nt | nt | nt | 1.5µM* | nt
CN(c1ccccc1C(=O)O)S(=O)(=O)c1ccc2[nH]c(=O)oc2c1 | nt | 1% | nt | -1% | 4% | -5%
CCOc1ccc(S(=O)(=O)NCC(=O)OCc2nnc(-c3ccccc3)o2)cc1 | 1% | 0% | nt | -4% | nt | nt
CN(CC(=O)Nc1cccc(F)c1)C(=O)c1ccc(COc2ccccc2)cc1 | ? | 3% | nt | 2% | -3% | nt
O=C(Nc1ccccc1)c1ccccc1O | ? | 26% | 8% | 26% | 11µM* | -4%
O=C(NCc1ccccc1Cl)c1ccc(CSc2nc3ccncc3[nH]2)cc1 | -9% | -2% | nt | -2% | -11% | nt
CCOc1ccc(-c2nnc(SCC(=O)N3CCNC3=O)o2)cc1 | ? | 2µM* | nt | 2µM* | 5.4µM* | nt
Cc1ccc(-n2ncc3c(NCCCN(C)C)ncnc32)cc1Cl | nt | nt | nt | nt | 13µM* | nt
Cc1ccc2nc(-c3c[nH]c4ccccc34)c(Nc3ccccc3C)n2c1 | nt | nt | nt | nt | -1% | ?
Cn1ncc(S(=O)(=O)Cc2ccccc2)c(Br)c1=O | nt | -3%[46.1 µM] | nt | -15%[46.1 µM] | nt | nt
Cc1ccccc1C(=O)Nc1cc(C(F)(F)F)ccc1-n1cncn1 | 3% | 3% | nt | -12% | nt | nt
Cc1ccc(-n2ncc3c(Nc4ccc(Oc5ccccc5)cc4)ncnc32)cc1 | nt | nt | nt | nt | -6% | nt
COc1cc(C(=O)Nc2nc(N)n(-c3ccccc3)n2)cc(OC)c1OC | 16% | 17% | -6% | 3% | 3% | ?
CCOC(=O)C(CC)n1nnc2sc(-c3ccccc3)cc2c1=O (centres undefined) | nt | nt | nt | nt | 21µM* | -8%
COc1cccc(C(=O)/C=C/Nc2ccc(NC(C)=O)cc2)c1 | ? | 4µM* | -12% | ? | 9.5µM* | 13µM*
Cc1ccsc1/C=C1\SC(N)=NC1=O | 14% | 25% | -9% | 18% | ? | 15%
CCOc1ccc(-c2cnc3ccccc3n2)cc1 | 0.52µM* | 4% | nt | ? | 0.17µM* | nt
SMILES | ELG1 genotoxic | Rab9 promoter act | Luc counter | NPC1 promoter act | FLuc modulator | SMN2 splice up
Cc1[nH]c2ccccc2c1C(=O)C(=O)NC1CC(=O)N(c2ccc(F)cc2)C1 (centres undefined) | -9% | -6% | nt | -1% | -6% | nt
O=c1[nH]c(SCc2nc3c(cnn3-c3ccccc3)c(=O)[nH]2)nc2ccccc12 | 8% | 2µM* | -1% | ? | ? | 18µM*
CCOc1ccc(N(C(=O)c2snc(C(N)=O)c2N)C(C(=O)NCC2CCCO2)c2ccc(C)o2)cc1 (centres undefined) | 0% | 1% | nt | 0% | 13µM* | nt
CCN1C=CC(=C2C(=O)c3ccccc3C2=O)C=C1 | ? | 0.0003µM* | 5µM* | 0.0002µM* | 0.085µM* | 0.25µM*
C/C(=N\NC(=O)c1c[nH]c2ccccc12)c1ccc(C)s1 | ? | ? | nt | 3.2µM* | ? | nt
O=C(NOCc1ccccc1)c1ccccc1 | 6.5µM* | 1.8µM* | nt | 3.2µM* | 6µM* | nt
O=C(CCS(=O)(=O)c1ccccc1)Nc1ccc(-c2nc3ccccc3s2)c(O)c1 | 14% | 1.3µM* | -3% | ? | 3% | 2.5µM*
COc1cccc(NC(=O)Nc2nc(SC)ns2)c1 | ? | 1.4µM* | nt | 2.8µM* | 6.7µM* | nt
COc1ccc(-c2cc3nc(-c4ccccc4)cc(C(F)(F)F)n3n2)cc1 | nt | nt | nt | nt | -1% | 1%
O=c1c2ccccc2nc(COc2ccccc2)n1/N=C/c1cc([N+](=O)[O-])ccc1O | 0% | 11% | -2% | 12% | 19µM* | -37%
COCCCn1c(SCC(=O)OC2CCCCC2)nnc1-c1cccs1 | -1% | 7% | 0% | 0% | 19µM* | -5%
CC(C)(C)C1CCc2c(sc(NC(=O)c3cc4ccccc4c(=O)o3)c2C(N)=O)C1 (centres undefined) | nt | nt | nt | nt | -10% | 0%
Cc1ccccc1/C=N/Nc1nc2ccccc2c(=O)n1O | 17% | 7% | nt | 13% | 15µM* | nt
Cc1cccc(CNC(=O)c2ccc3nc(Cc4ccccc4)oc3c2)c1 | nt | nt | nt | nt | 0% | nt
Clc1ccc(Cc2ccc(SCc3ccccc3)nn2)c(Cl)c1 | -5% | -1% | 0% | -3% | -9% | -1%
C=CCNc1nc(NCc2ccccc2)c(C#N)c2c1CN(C)CC2 | -3% | 2% | -1% | -5% | 1% | 22µM*
Cc1cc(-c2ccccc2)nc(N/N=C/c2cccnc2)n1 | -2% | 1% | -18% | 5% | 12µM* | nt
CC1=C(C(=O)Nc2cccnc2)C(c2cccc(O)c2)n2nc(SCc3ccccc3)nc2N1 (centres undefined) | nt | nt | nt | nt | 1% | nt
Cc1ccc(NC(=O)c2cn(-c3ccccc3)nc2-c2ccccc2)cc1 | nt | nt | nt | nt | -7% | nt
O=C(CSc1nnc(NC(=O)c2ccco2)s1)Nc1ccccc1Cl | 2% | 4% | nt | 2% | ? | nt
CNC(C)C#Cc1ccc2c(=O)c3c(OC)cccc3oc2c1 (centres undefined) | ? | ? | nt | ? | 24µM* | nt
CCOc1ccc(-c2nnc(N(CC)C(=O)C3CCC3)s2)cc1 | ? | 5% | 1% | 2% | 7.6µM* | 15%
O=C(NCc1ccccc1Cl)c1ccc2ccccc2n1 | ? | ? | nt | ? | 15µM* | nt
c1ccc(CSc2nc3ccccc3[nH]2)cc1 | ? | 0.79µM* | nt | 0.79µM* | 3.4µM* | nt
CCSc1nnc2c(n1)OC(c1sccc1C)N(C(C)=O)c1ccccc1-2 (centres undefined) | nt | nt | nt | nt | -10% | -15%
